The panel holds about 83,000 compounds, 20% with a hit somewhere; the sample as a whole holds those more often.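 Compound tested at a single concentration for 48 hours in 96-well plates; a percent growth value below 10 was scored as active.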 Active and inactive are the calls of the source.
These compounds were tested on SR leukemia (assay: NCI-60 one-dose screen, 48 h (100 = growth as untreated, 0 = no growth, -100 = all killed)). Details: 10 µM unless noted.

SMILES	growth
CC1OC(n2c3ccccc3c3c4c(c5c6ccccc6[nH]c5c32)C(=O)N(CCN[C@H]2CCC[C@@H]2N)C4=O)CC(O)C1O (some centres undefined)	-1.11% (active)
Oc1ccc(-c2nnc3c4[nH]ccc4ncn23)cc1	82.4% (inactive)
Nc1c(Br)cc2c(c1Br)Cc1cc(Cl)ccc1-2	80% (inactive)
C#C[C@]1(O)CC[C@H]2[C@@H]3CC=C4c5sc(-c6cccc(Br)c6)nc5CC[C@]4(C)[C@H]3CC[C@@]21C	45.6% (inactive)
O=C1NN(C(=O)c2ccccc2)C(c2ccc(Cl)c(Cl)c2)=C/C1=C\c1ccccc1[N+](=O)[O-]	6.01% [6.75 µM] (active)
NS(=O)(=O)c1ccc(CCn2c(SCC(=O)N/N=C/c3cc4ccccc4[nH]3)nc3ccccc3c2=O)cc1	26.4% (inactive)
CC(C)CC(=O)C(CCc1ccccn1)C(C)C (centres undefined)	108% (inactive)
Cc1cc(C#Cc2ccc(C(C)(C)C)cc2)ccc1-n1c(/C=C/c2c(Cl)cccc2Cl)nc2ccccc2c1=O	88.1% (inactive)
CCOC(=O)c1ccc(NC(=O)CSC(N)=O)cc1	96.8% (inactive)
CCOCCNc1ccc(S(=O)(=O)c2ccc(N)cc2)cc1N	115% (inactive)
CC(=O)O[C@@H]1CC2C(C)(C)CCCC2(C)C2=C1C(=O)C(C(C)C)=CC2=O (some centres undefined)	-0.431% (active)
CCN(CC)CCCC(C)Nc1c(-c2ccccc2)cnc2cc(Cl)ccc12 (centres undefined)	7.58% (active)
COc1ccc(CNc2c3ccccc3nc3ccccc23)cc1F	4.85% (active)
Clc1ccc(-c2cnc3c(-c4ccnc(N5CCNCC5)c4)cnn3c2)cc1	-0.57% (active)
